About 710 (71%) of roughly 1,000 compounds were called active. Inconclusive results (about 7%) are left out.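 Rule for the calls: active = inhibition of receptor movement into the nucleus at or above a set limit in both runs, with normal cell brightness and cell count; inconclusive = limit reached in only one run, brightness and count normal; inactive = the rest.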 The set was probably picked from earlier hits. The list is a sample of the results.

A short description of this experiment: dynein cargo transport inhibitors, GR-EGFP translocation, confirmation, imaging, high-content imaging, GR-EGFP cells (AID 463116).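 For inhibition: dexamethasone at 1 µM final in well for 30 min; nuclear minus cytoplasmic GR-EGFP mean intensity difference in channel 2.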 The following applies: 3617.4 GR-EGFP nuclear translocation imaging, dexamethasone-induced, at 20 µM; inhibition: stronger effect = higher value; z-score: measured here: cell count per field.
As usually defined, the inhibition is the change of the read-out against control, counted positive when it falls. Turning to `COc1cccc(N2C(=O)NC(=O)/C(=C\c3ccc([N+](=O)[O-])s3)C2=O)c1`, the inhibition was 81.3% (active) and the z-score turned out to be 0.0253.

`O=C1NC(=O)N(c2ccccc2)C(=O)/C1=C/c1ccc([N+](=O)[O-])s1`: the inhibition is 81.8% (active) and the z-score was 0.0604.

The values are drawn from PubChem BioAssay AID463116 (University of Pittsburgh Molecular Library Screening Center, 2010).
